Potency data for 19 compounds are collected here from PubChem BioAssay (NCATS).

Records with an inconclusive call do not appear. Entries that show only a call come without a potency. Activity calls are given as the source filed them. The call rests on the fitted dose curve; in most records, active means well fitted cell-killing curve with a large enough effect; inconclusive means small, poorly fitted or top-dose-only effect; inactive means flat fitted curve, though single readings scatter.
Potency means the concentration at half of the fitted maximal effect.

A short description of this test: Cell Viability - LYMP1-002 - Assay at 40 hr (AID 994). Further: nearly all actives have a fitted effect of over 60% in size. To be noted: LYMP1-002 lymphoblastoid cell viability; series mostly up to 92.2 µM. An excerpt: NIH Chemical Genomics Center [NCGC]
NIH Molecular Libraries Screening Centers Network [MLSCN]
National Institutes of Environmental Health Sciences [NIEHS]
National Toxicology Program [NTP]
We have developed a 1536-well cell-based assay for quantitative high throughput screening (qHTS) against a number of cell lines to determine in vitro cytotoxicity of small molecules. This particular assay uses a human lymphoblastoid cell line (LYMP1-002) purchased from Coriell Institute for Medical Research.
NCGC Assay Protocol Summary:
The CellTiter-Glo luminescent cell viability assay (Promega) is a homogeneous method to measure the number of viable cells in culture. The end point readout of this assay is based on quantitation of intracellular ATP, an indicator of metabolic activity, using the luciferase reaction. Luciferase catalyzes the oxidation of beetle Luciferin to oxyluciferin and light in the presence of ATP. The luminescent signal is proportional to amount of ATP present.
Using the CellTiter-Glo luminescent cell viability assay, the amount of cellular ATP was measured in the lymphoblastoid cell line with complete culture medium following compound treatment for 40 hours. The assay was performed in opaque white Kalypsys 1536-well plates. In the screen, tetraoctylammonium bromide was used as positive control. Library compounds were measured for their ability to cause acute toxicity in the cell line, as reflected by a decrease in intracellular ATP levels, in a concentration-dependent manner. […] AC50 values were determined from concentration-response data modeled with the standard Hill equation.
qHTS protocol for CellTiter Glo lymphoblastoid cellular assay
[Step] [Parameter] [Value] [Description]
1. Reagent; 5 uL; 2500 lymphoblastoid cells/well
2. Time; 5 hr; 37 C incubation
4. Controls; 23 nL; Tetraoctylammonium bromide 6.4pM to 92 uM
5. Time; 40 hr; 37 C incubation
6. Reagent; 5 uL; CellTiter Glo reagent
7. Time; 30 min; Room Temperature
8. Detection; Luminescence; Viewlux plate reader
Keywords: cell viability, cytotoxicity, lymphoblastoid cell line, luminescence, NTPHTS, NTPHTS_NCGC, NIEHS, DSSTox, MLSMR, MLSCN, NIH Roadmap, qHTS, NCGC
As to `CC(C)c1cccc(C(C)C)c1O`, the Potency entry is “inactive”. Consider `COc1cc(OC)c(OC)cc1C=O`, for which the Potency result was “inactive”. With `COP(=S)(OC)Oc1ccc(SC)c(C)c1` the entry was “inactive”; with `Nc1ccccc1`, “inactive”; with `C[C@]12CCC(=O)C=C1CC[C@@H]1[C@@H]2CC[C@]2(C)C(=O)CC[C@@H]12`, “inactive”. In the case of `CCOC(=O)CC(SP(=S)(OC)OC)C(=O)OCC` (centres undefined) it was “inactive”.

Turning to `CCCC(C)(COC(N)=O)COC(N)=O`, the Potency result is “inactive”. With `Nc1ccccc1C(=O)O` the entry was “inactive”; with `C[C@]1(O)CC[C@H]2[C@@H]3CCC4=CC(=O)CC[C@]4(C)[C@@]3(F)[C@@H](O)C[C@@]21C`, “inactive”. With `O=P1(N(CCCl)CCCl)NCCCO1` (centres undefined) the entry was “inactive”; with `CN1C[C@H](C(=O)N[C@]2(C)O[C@@]3(O)[C@@H]4CCCN4C(=O)[C@H](Cc4ccccc4)N3C2=O)C=C2c3cccc4[nH]cc(c34)C[C@H]21`, “inactive”; with `C[C@]12CCC(=O)C=C1CC[C@@H]1[C@@H]2CC[C@@]2(C)[C@H]1CC[C@]2(C)O`, “inactive”. With `Clc1ccc(C(c2ccc(Cl)cc2)C(Cl)(Cl)Cl)cc1` the entry was “inactive”. With `O=C(O)CCCc1ccc(N(CCCl)CCCl)cc1`, the Potency was 25.1 µM (active). In the case of `Oc1ccc(Cl)cc1` it was “inactive”.

For the compound `CCC(C)(C)c1ccc(O)cc1`, the Potency result is “inactive”. For `NCCc1ccc(O)cc1`, the Potency entry is “inactive”. With `CC(C)NC(C)C` the entry was “inactive”; with `COC(=O)C(c1ccccc1)C1CCCCN1` (centres undefined), “inactive”.
